We go through 17 compounds from PubChem BioAssay AID1508601 (ICCB-Longwood Screening Facility, Harvard Medical School, 2020).

Experiment [1] can be described thus: p53 stabilisation in HPV-positive human cells, imaging, p53-positive nuclei imaging, 24 h, 48 h (AID 1508601). Conditions: 24/48 h.
Experiment [2] has as its target Cellular tumor antigen p53 (Homo sapiens) (UniProt P04637). Described as above. Conditions: 24/48 h, stronger effect = higher value.
Where [3] appears, read: measured here: cell number at 24 h, concentration not given here.
[4] abbreviates: measured here: cell number at 48 h, concentration not given here.
Where [5] appears, read: measured here: p53 positive nuclei at 24 h, concentration not given here.
The mark [6] stands for this setting: measured here: cell number at 24 h, Library stock concentration: 80 uM.
Setting [7] is: measured here: cell number at 24 h, Library stock concentration: 400 uM.
Where [8] appears, read: measured here: cell number at 24 h, Library stock concentration: 2 mM.
Setting [9] is: measured here: cell number at 24 h, Library stock concentration: 3.33 mM.
Setting [10] is: measured here: cell number at 24 h, Library stock concentration: 10 mM.
Where [11] appears, read: measured here: cell number at 48 h, Library stock concentration: 80 uM.
Setting [12] is: measured here: cell number at 48 h, Library stock concentration: 400 uM.
Setting [13] is: measured here: cell number at 48 h, Library stock concentration: 2 mM.
Setting [14] is: measured here: cell number at 48 h, Library stock concentration: 3.33 mM.
Setting [15] is: measured here: cell number at 48 h, Library stock concentration: 10 mM.
Setting [16] is: Library stock concentration: 80 uM.
Setting [17] is: Library stock concentration: 400 uM.
Where [18] appears, read: Library stock concentration: 2 mM.
The mark [19] stands for this setting: Library stock concentration: 3.33 mM.
[20] abbreviates: Library stock concentration: 10 mM.
Where [21] appears, read: measured here: p53 positive nuclei at 24 h, Library stock concentration: 80 uM.
Setting [22] is: measured here: p53 positive nuclei at 24 h, Library stock concentration: 400 uM.
[23] abbreviates: measured here: p53 positive nuclei at 24 h, Library stock concentration: 2 mM.
[24] abbreviates: measured here: p53 positive nuclei at 24 h, Library stock concentration: 3.33 mM.
Where [25] appears, read: measured here: p53 positive nuclei at 24 h, Library stock concentration: 10 mM.

Hit rate of the full screen: of about 5,700 compounds, about 85 (1%) were called active. No stated cut-off is given here; in the data, active means p53-positive nuclei above about 36% (passing the limit was not always enough); inactive means the rest. The list comes from a sample in which actives are over-represented; it also holds similar structures and randomly drawn compounds. Peptide text beside a SMILES is read from it.

Sequence of Cellular tumor antigen p53 (Homo sapiens) (P04637 whole entry, looked up): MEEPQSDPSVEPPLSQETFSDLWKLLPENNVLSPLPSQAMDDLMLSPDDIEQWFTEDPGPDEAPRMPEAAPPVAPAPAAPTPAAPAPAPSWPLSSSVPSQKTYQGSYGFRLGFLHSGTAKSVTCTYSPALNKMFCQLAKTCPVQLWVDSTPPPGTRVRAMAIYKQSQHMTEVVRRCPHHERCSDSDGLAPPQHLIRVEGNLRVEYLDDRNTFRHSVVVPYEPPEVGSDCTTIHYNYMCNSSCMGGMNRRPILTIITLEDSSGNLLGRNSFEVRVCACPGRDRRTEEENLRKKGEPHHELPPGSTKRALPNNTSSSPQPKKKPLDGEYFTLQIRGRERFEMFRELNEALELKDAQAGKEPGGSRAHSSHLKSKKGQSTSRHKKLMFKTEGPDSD

`CCCCN=C(N)NO`: the nuclei count, normalised in experiment [1] (setting [3]) and in experiment [1] (setting [4]) was 99.4% throughout. The values for the p53-positive nuclei, normalised in experiment [2] (concentration not given here) and in experiment [2] (setting [5]) were -0.143% (inactive) and -0.0268%, respectively.

`O=C(Nc1ccc(-c2ccnc(Nc3ccc(N4CCOCC4)cc3)n2)cc1)C1CCCN1` (configuration not stated): the nuclei count, normalised in experiment [1] (setting [6]) was 114%; in experiment [1] (setting [7]), 116%; in experiment [1] (setting [8]), 107%; in experiment [1] (setting [9]), 102%; in experiment [1] (setting [10]), 104%; in experiment [1] (setting [11]) it was 109%. Besides, the nuclei count, normalised in experiment [1] (setting [12]) came out at 109%; in experiment [1] (setting [13]), 104%; in experiment [1] (setting [14]) it was 95.9%; in experiment [1] (setting [15]), 101%. For the same compound, the p53-positive nuclei, normalised was 0.0592% (inactive) in experiment [2] (setting [16]); -0.0399% (inactive) in experiment [2] (setting [17]); -0.0329% (inactive) in experiment [2] (setting [18]); -0.0902% (inactive) in experiment [2] (setting [19]); 0.0109% (inactive) in experiment [2] (setting [20]); 0.0145% in experiment [2] (setting [21]). The p53-positive nuclei, normalised in experiment [2] (setting [22]) was -0.114%; in experiment [2] (setting [23]) it was 0.0282%; in experiment [2] (setting [24]) it was -0.231%; in experiment [2] (setting [25]), -0.058%.

On to `Cc1nc(N)sc1-c1ccnc(Nc2ccc(N3CCOCC3)cc2)n1`, for which the nuclei count, normalised turned out to be 40.5% in experiment [1] (setting [9]) and 28.3% in experiment [1] (setting [14]). The p53-positive nuclei, normalised is -0.214% (inactive) in experiment [2] (setting [19]) and -0.143% in experiment [2] (setting [24]).

As to `Fc1cc(-c2ccnc(Nc3ccc(-n4cnc(N5CCOCC5)n4)cc3)n2)cc(N2CCOCC2)c1`, the nuclei count, normalised is 86.7% in experiment [1] (setting [6]); 101% in experiment [1] (setting [7]); 64.8% in experiment [1] (setting [8]); 36.4% in experiment [1] (setting [10]); 73% in experiment [1] (setting [11]); 81% in experiment [1] (setting [12]). For the same compound, the nuclei count, normalised in experiment [1] (setting [13]) came to 43.7%; in experiment [1] (setting [15]) it was 21.7%. For the same compound, the p53-positive nuclei, normalised was 27.8% (inactive) in experiment [2] (setting [16]); 13.6% (inactive) in experiment [2] (setting [17]); 90.9% (active) in experiment [2] (setting [18]); 38.1% (inactive) in experiment [2] (setting [20]); 7.9% in experiment [2] (setting [21]); 2.88% in experiment [2] (setting [22]). Also, the p53-positive nuclei, normalised is 49.4% in experiment [2] (setting [23]) and 15.7% in experiment [2] (setting [25]).

In the case of `CC(C)CC(NC(=O)CNC(=O)c1cc(Cl)ccc1Cl)B(O)O` (configuration not stated), the nuclei count, normalised amounted to 50.2% in experiment [1] (setting [9]) and 43.3% in experiment [1] (setting [14]). Besides, the p53-positive nuclei, normalised was 98% (active) in experiment [2] (setting [19]) and 94% in experiment [2] (setting [24]).

For the compound `CC(C)CC(NC(=O)CNC(=O)c1cc(Cl)ccc1Cl)B1OC(=O)CC(CC(=O)O)(C(=O)O)O1` (configuration not stated), the nuclei count, normalised in experiment [1] (setting [9]) was 46.4%; in experiment [1] (setting [14]), 36.8%. In addition, the p53-positive nuclei, normalised was 97.7% (active) in experiment [2] (setting [19]) and 101% in experiment [2] (setting [24]).

For `CCCC(C)NC(=O)c1ccc(Cl)c(Cl)c1` (configuration not stated), the nuclei count, normalised in experiment [1] (setting [9]) amounted to 116%; in experiment [1] (setting [14]) it was 114%. In addition, the p53-positive nuclei, normalised in experiment [2] (setting [19]) is -0.00479% (inactive); in experiment [2] (setting [24]), -0.344%.

Take `CNC(=O)C(c1ccccc1)N1CCc2cc(OC)c(OC)cc2C1CCc1ccc(C(F)(F)F)cc1` (configuration not stated): the nuclei count, normalised came out at 107% in experiment [1] (setting [9]) and 104% in experiment [1] (setting [14]). Moreover, the p53-positive nuclei, normalised in experiment [2] (setting [19]) was -0.362% (inactive); in experiment [2] (setting [24]) it was -0.539%.

As for `Cc1occc1C(=O)Nc1ccccc1C(=O)N(C)Cc1ccccn1`, the nuclei count, normalised is 96.8% in experiment [1] (setting [3]) and 105% in experiment [1] (setting [4]). In addition, the p53-positive nuclei, normalised in experiment [2] (concentration not given here) was 0.23% (inactive); in experiment [2] (setting [5]), 0.178%.

With `O=C(c1ccccc1-c1nn[nH]n1)N1CCc2[nH]cnc2C1c1ccccn1` (configuration not stated), the nuclei count, normalised was determined as 101% in experiment [1] (setting [3]) and 107% in experiment [1] (setting [4]). The p53-positive nuclei, normalised is -0.169% (inactive) in experiment [2] (concentration not given here) and -0.0711% in experiment [2] (setting [5]).

Consider `O=C(OC[C@@H]1O[C@H]1c1ccccc1)Oc1ccc([N+](=O)[O-])cc1`, for which the figures for the nuclei count, normalised in experiment [1] (setting [3]) and in experiment [1] (setting [4]) were 101% and 105%, respectively. The p53-positive nuclei, normalised in experiment [2] (concentration not given here) is -0.0534% (inactive); in experiment [2] (setting [5]), -0.0466%.

On to `COc1ccc(CC(NC(=O)C(C)NC(=O)CN2CCOCC2)C(=O)NC(Cc2ccccc2)C(=O)[C@]2(C)CO2)cc1` (some centres not stated), for which the nuclei count, normalised was found to be 46% in experiment [1] (setting [9]) and 38.7% in experiment [1] (setting [14]). The p53-positive nuclei, normalised in experiment [2] (setting [19]) was 106% (active); in experiment [2] (setting [24]) it was 126%.

For `CC(C)CC(C(=O)NC(Cc1ccc(OCc2ccccc2)cc1)C(=O)NC(C)(C)C)N(C)Cc1ccc(C(C)(C)C)cc1` (configuration not stated), the nuclei count, normalised in experiment [1] (setting [6]) turned out to be 108%; in experiment [1] (setting [7]) it was 108%; in experiment [1] (setting [8]) it was 110%; in experiment [1] (setting [10]), 113%; in experiment [1] (setting [11]), 103%; in experiment [1] (setting [12]), 105%. For the same compound, the nuclei count, normalised in experiment [1] (setting [13]) came out at 103%; in experiment [1] (setting [15]), 109%. Moreover, the p53-positive nuclei, normalised in experiment [2] (setting [16]) was 0.116% (inactive); in experiment [2] (setting [17]), -0.221% (inactive); in experiment [2] (setting [18]), 0.074% (inactive); in experiment [2] (setting [20]) it was -0.262% (inactive); in experiment [2] (setting [21]), -0.0604%; in experiment [2] (setting [22]), -0.22%. The values for the p53-positive nuclei, normalised in experiment [2] (setting [23]) and in experiment [2] (setting [25]) were -0.108% and -0.169%, respectively.

For the compound `CSCCC(NC=O)C(=O)NC(CC(C)C)C(=O)NC(Cc1ccccc1)C(=O)O` (configuration not stated), the nuclei count, normalised in experiment [1] (setting [6]) worked out at 96%; in experiment [1] (setting [7]), 92.8%; in experiment [1] (setting [8]), 99%; in experiment [1] (setting [10]), 101%; in experiment [1] (setting [11]) it was 97.1%; in experiment [1] (setting [12]) it was 91.9%. Moreover, the nuclei count, normalised in experiment [1] (setting [13]) was found to be 96.7%; in experiment [1] (setting [15]), 99.8%. The p53-positive nuclei, normalised in experiment [2] (setting [16]) is -0.172% (inactive); in experiment [2] (setting [17]), -0.159% (inactive); in experiment [2] (setting [18]) it was -0.166% (inactive); in experiment [2] (setting [20]), -0.212% (inactive); in experiment [2] (setting [21]) it was -0.106%; in experiment [2] (setting [22]), -0.0972%. Besides, the p53-positive nuclei, normalised in experiment [2] (setting [23]) is -0.166%; in experiment [2] (setting [25]), -0.105%.

As for `CC(C)CC(NC(=O)C(CCc1ccccc1)NC(=O)CN1CCOCC1)C(=O)NC(Cc1ccccc1)C(=O)NC(CC(C)C)C(=O)[C@@]1(C)CO1` (some centres not stated), the nuclei count, normalised was 36.4% in experiment [1] (setting [9]) and 30.5% in experiment [1] (setting [14]). Besides, the p53-positive nuclei, normalised is 104% (active) in experiment [2] (setting [19]) and 117% in experiment [2] (setting [24]).

With `COc1ccc(CC(NC(=O)C(C)NC(=O)CN2CCOCC2)C(=O)NC(Cc2ccccc2)C(=O)[C@@]2(C)CO2)cc1` (some centres not stated), the nuclei count, normalised in experiment [1] (measured here: cell number at 24 h, Library stock concentration: 46 uM) amounted to 107%; in experiment [1] (measured here: cell number at 24 h, Library stock concentration: 278 uM), 109%; in experiment [1] (measured here: cell number at 24 h, Library stock concentration: 1.67 mM) it was 57.1%; in experiment [1] (setting [10]), 52.6%; in experiment [1] (measured here: cell number at 48 h, Library stock concentration: 46 uM), 113%; in experiment [1] (measured here: cell number at 48 h, Library stock concentration: 278 uM), 113%. In addition, the nuclei count, normalised in experiment [1] (measured here: cell number at 48 h, Library stock concentration: 1.67 mM) amounted to 43.8%; in experiment [1] (setting [15]), 39.6%. The p53-positive nuclei, normalised is -0.326% (inactive) in experiment [2] (Library stock concentration: 46 uM); 0.734% (inactive) in experiment [2] (Library stock concentration: 278 uM); 103% (active) in experiment [2] (Library stock concentration: 1.67 mM); 102% (active) in experiment [2] (setting [20]); -0.151% in experiment [2] (measured here: p53 positive nuclei at 24 h, Library stock concentration: 46 uM); 0.483% in experiment [2] (measured here: p53 positive nuclei at 24 h, Library stock concentration: 278 uM). Further, the p53-positive nuclei, normalised in experiment [2] (measured here: p53 positive nuclei at 24 h, Library stock concentration: 1.67 mM) is 146%; in experiment [2] (setting [25]), 144%.

Regarding `COC(=O)C(Cc1ccccc1)NC(=O)C(N)CC(=O)O` (stereo not drawn) (H-Asp-Phe-OMe; configuration not given here), the nuclei count, normalised in experiment [1] (setting [9]) amounted to 101%; in experiment [1] (setting [14]), 94.9%. Also, the p53-positive nuclei, normalised was -0.0669% (inactive) in experiment [2] (setting [19]) and -0.12% in experiment [2] (setting [24]).
